Sampled rows, rich in hits. Any-hit rate of the full collection: about 10%.
PLK1 PBD block – PLK1 (human) polo-box domain binding inhibition | 2.8% of 360,000 active | Potency, µM, without a hit: max response, negative = inhibition, hits mostly inhibitors | Plk1 PBD binding of FITC phosphopeptide, fluorescence polarization | AID 720504; also: potency is read from the fitted curve at half-maximal effect; series mostly up to about 57 µM; nearly all actives have a fitted effect of over 65% in size
VDR inhibitor – inhibitors of human vitamin D receptor. P11473. VDR-SRC2-3 peptide fluorescence polarization, 2 h. Potency, µM, for the others: max response, negative = inhibition, most hits filed as inhibitors. 0.93% of 400,000 active. AID 504847; also: potency is read from the fitted curve at half-maximal effect
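The screen uses fluorescence polarization to detect compounds that interfere with recruitment of the SRC2-3 coactivator peptide to VDR; plates are read after 2 h at room temperature.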
G9a inh – G9a (human) methyltransferase inhibition; G9a H3K9 monomethylation, AlphaScreen, 2 h; 8.8% of 350,000 active; Potency, µM (titrated, usually from 102 µM), without a hit: at the top dose activity, negative = inhibition, usual class: inhibitors; AID 504332; also: potency is read from the fitted curve at half-maximal effect; nearly all actives have a fitted effect of over 75% in size
Target sequence (Q96KQ7 913-1193 limits assumed): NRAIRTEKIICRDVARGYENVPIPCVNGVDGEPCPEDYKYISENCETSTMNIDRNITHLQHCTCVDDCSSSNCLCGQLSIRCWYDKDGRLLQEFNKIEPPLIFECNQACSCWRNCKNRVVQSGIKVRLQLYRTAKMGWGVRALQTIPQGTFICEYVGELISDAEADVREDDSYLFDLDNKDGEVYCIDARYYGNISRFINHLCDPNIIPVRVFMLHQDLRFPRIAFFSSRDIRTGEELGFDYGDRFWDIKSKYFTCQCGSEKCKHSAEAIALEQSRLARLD
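Chemiluminescent proximity detection of H3K9 monomethylation, read after 10 min bead incubation in the dark. Reaction: 20 nM G9a, 500 nM biotin-H3K9 peptide, 20 uM SAM cofactor, 2 h, room temperature, following 15 min enzyme-compound preincubation.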
Sfp PPTase inh – Sfp phosphopantetheinyl transferase inhibition. 3.5% of 310,000 active. Potency, µM, for inactives: largest response in the series, negative = inhibition, most hits filed as inhibitors. Q9F4F7. AID 1490. Biochemical Sfp PPTase activity, qHTS;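 also: the enzyme is Sfp with the accession as filed and its product quenches rhodamine fluorescence; potency is read from the fitted curve at half-maximal effect; 0% = enzyme reaction without inhibitor and -100% = no enzyme wells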
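With Hepes-Na pH 7.6 buffer containing 10 mM MgCl2, Sfp (15 nM) modified BHQ-2-YbbR (12.5 uM) using rhodamine-CoA (5 uM). Two reads 30 minutes apart at 525/598 nm yielded each well's rate.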
MmCpn inh – blocks the Methanococcus maripaludis chaperonin Mm-Cpn | purified Mm-Cpn ATPase, ADP Transcreener TR-FRET | Potency, µM (top dose mostly 76.9 µM), for inactives: at the top dose activity, negative = inhibition, most hits filed as inhibitors | 0.031% of 330,000 active; also: potency is read from the fitted curve at half-maximal effect; nearly all actives have a fitted effect of over 80% in size
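Purified archaeal Mm-CPN (25nM final) preincubated 10 min at 37degC with compound, then 10uM ATP for 30 min at 37degC; ADP measured by HTRF Transcreener TR-FRET; buffer 30 mM TRIS pH 7.4, 100mM KCl, 5mM MgCl2, 1mM DTT.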
CCT chaperon mod – modulators of cytosolic chaperonin (CCT/TRiC) activity. purified chaperonin ATPase assay, HTRF ADP detection, 30 min. activity change, % (no concentration beside the values), hits read low. 0.3% of 360,000 active. AID 651819; in the data active = activity change below about -30%
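TRiC (40 or 20 nM final, by batch activity) in 30 mM Tris pH 7.4, 100 mM KCl, 5 mM MgCl2, 1 mM DTT was treated with compound at 76 uM single dose, then 10 uM ATP, 30 min at 37 °C. ADP was read by HTRF Transcreener.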
An asterisk follows results filed as active; ? = inconclusive; . = no result given; [ ] = remark or other dose. Unless noted, calls follow the shape of the dose curve; as a rule, active = well fitted curve in the direction sought with a large enough effect; inconclusive = small, poorly fitted or top-dose-only effect, or another doubt; inactive = no such curve, though single readings can be large; an effect the other way counts as inactive or inconclusive. Unless noted, % is scaled to controls: 0 for no effect and ±100 for the full control effect.

SMILES	PLK1 PBD block	VDR inhibitor	G9a inh	Sfp PPTase inh	MmCpn inh	CCT chaperon mod
Cc1ccc(-n2c(=O)c3cc4c(=O)n(-c5ccc(C)c(C)c5)c(=O)c4c(C(=O)c4ccc(C(=O)O)cc4)c3c2=O)cc1C	30µM*	?	.	-22%	0%	-3
O=C(O)/C=C/C(=O)Nc1cccc2c1-c1ccccc1C2=O	-6%	1%	.	.	.	0
COc1ccc(C(=O)NCCc2c[nH]c3ccccc23)cc1OC	-4%	3%	.	9%	2%	-7
CCOC(=O)c1cnc(-c2ccccc2O)nc1Cl	-13%	-6%	45µM*	-6%	3%	-7
O=C(N/N=C/c1ccc(N2CCOCC2)s1)c1ccccc1Cl	24µM*	?	?	-30%	-2%	-1
COc1ccc(CNCc2ccc3ccccc3c2)c(OC)c1	-6%	7%	11µM*	-13%	-5%	1
COC(=O)N/N=C/c1cc(N=Nc2ccccc2)ccc1O	4%	1%	.	7%	-3%	-4
O=C(Cc1ccccc1)N/N=C/c1ccc2c(c1)OCO2	-18%	-3%	5%	-1%	2%	-4
O=C(CCc1nnc(CCCCc2ccccc2)o1)NCCn1cccn1	?	-16%	20%	23%	-1%	-4
Cc1ccc(C(C)C)c(OCC(=O)Nc2nc3c(s2)CCCC3)c1	.	14%	4%[59 µM]	.	.	.
CC(C)CC(NC(=O)C1CCCCC1)C(=O)Nc1cccc(C(F)(F)F)c1 (configuration not stated)	.	-13%	-2%[59 µM]	.	.	.
COc1ccc(N2CC(c3nc(-c4ccccc4C)no3)CC2=O)cc1Cl (configuration not stated)	.	11%	8%[59 µM]	.	.	.
Clc1ccc2c(NNc3ccccc3Cl)ccnc2c1	-9%	11%	3.2µM*	-2%	?	-1
O=c1c(CN2CCN(c3ccccn3)CC2)coc2ccccc12	-9%	4%	?	-8%	-3%	1
COc1cccc(N(C(=O)c2snc(C(N)=O)c2N)C(C(=O)NCC2CCCO2)c2cccs2)c1 (configuration not stated)	-11%	11%	35µM*	-1%	0%	-1
CC(=O)OC[C@@H]1O[C@@H](O/N=C2/C[C@@H](O)[C@@H](O)[C@@H]3[C@@H]4C(=O)N(C5CCCCC5)C(=O)[C@H]4CC[C@H]23)[C@H](OC(C)=O)[C@H](OC(C)=O)[C@@H]1OC(C)=O	.	.	.	-11%	.	.
CCOc1ccc(-c2nnc(N(CC)C(=O)C3CCC3)s2)cc1	?	-15%	?	40µM*	-1%	-3
COc1ccccc1NS(=O)(=O)c1cc(NC(C)=O)ccc1N1CCCCC1	9.5µM*	?	8.9µM*	45µM*	-5%	2
Cc1ccc(NC(=O)CSCC#N)cc1	-9%	-5%	50µM*	11%	1%	-1
Cc1ccc(CC(=O)Nc2nc3c(s2)CCCC3)cc1	-8%	-11%	50µM*	12%	1%	-1
COc1cc2ccccc2cc1C(=O)NC(=S)Nc1cccc(C(=O)O)c1	?	-13%	?	2%	0%	1
S=C(c1ccc(Cl)cc1)N1CCN(Cc2ccccc2)CC1	-16%	16%	-18%[59 µM]	-18%	0%	1
Cc1ccc(S(=O)(=O)Nc2nc3ccccc3nc2NCc2ccco2)cc1C	?	-7%	-42%	3%	-4%	-2
COC(=O)c1cc(NC2c3ncccc3C(=O)N2Cc2ccccc2)cc(C(=O)OC)c1 (configuration not stated)	-5%	1%	12%[2.33 µM]	14%	0%	3
Fc1ccc(-c2noc3ncnc(NC4CCCCC4)c23)cc1	.	6%	-1%[59 µM]	.	.	.
CCn1c(=O)n(CC)c2cc(N3CCCC3)c(NC(=O)c3ccc(OC)c(Br)c3)cc21	-16%	8%	.	?	-2%	-4
CN(CC(=O)Nc1ccc(SC(F)F)cc1)C1CCCCC1	-12%	-11%	79µM*	0%	-2%	-3
CC(=O)Oc1ccc(C(=O)[C@H]2[C@H]3C(=O)N(c4ccccc4)C(=O)[C@H]3[C@@H]3C=CC=NN32)cc1	-14%	-28%	4.5µM*	?	-2%	0
COc1ccccc1N1Cc2ccccc2C1	?	-17%	10µM*	?	-4%	0
